Screen size: about 320,000 compounds; about 3,300 (1%) were called active.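 Rule for the calls: active = every valid replicate shows activation above 250% relative to neutral control wells; inactive = the rest, any valid replicate at or below 250%.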 Many of the other results were omitted from the sample, so actives are more common in it than they were.
Test: yeast Mot1-301 growth rescue at high temperature, primary screen, SUMOylation pathway inhibitor project, S. cerevisiae, ATP luminescence, 38.5C (AID 2716);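 note: OY570 slx delta 5 strain wells were the positive control but not used for scaling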
Details: S. cerevisiae Mot1-301 growth rescue, at 18.8 µM, stronger effect = higher value, percent above DMSO median, 100 means doubled

Row | SMILES | growth rescue
1 | COc1cccc(/C=N\Nc2nncc(-c3ccccc3)n2)c1 | -1.53% (inactive)
2 | Cc1ccc2nc(-c3ccc(NC(=O)CN(C)S(=O)(=O)c4ccccc4)cc3)sc2c1 | 574% (active)
3 | CCc1nc2ccccc2c(C(=O)NCc2ccc(OC)cc2)c1C | -10.8% (inactive)
4 | Cc1ccc2c(c1)N(CC(=O)N1CCOCC1)C(=O)CO2 | 4.76% (inactive)
5 | C=C(Cl)COC(=O)C1C2C=CC(C2)C1C(=O)O (stereo unspecified) | 885% (active)
6 | O=S(=O)(NCC1OCCc2ccccc21)c1ccccc1 (stereo unspecified) | -12.3% (inactive)
7 | CCCCc1nccn1CCn1ccnc1CCCC | 1.48% (inactive)
8 | Cc1cc(C)n(C(=O)c2ccc(S(=O)(=O)N3CCCC3)cc2)n1 | 1400% (inactive)
9 | CCCC1(C(=O)OCC)NC(c2ccc(N(C)C)cc2)C2C(=O)N(c3ccc4c(c3)OCCO4)C(=O)C21 (stereo unspecified) | -0.477% (inactive)
10 | CCCCN(C(=O)c1nn(C)c(=O)c2ccccc12)c1c(N)n(CCC)c(=O)[nH]c1=O | -14.8% (inactive)
11 | COc1ccc(CCNC(=O)C(=O)NCC2OCCN2S(=O)(=O)c2ccc(OC)c(C)c2)cc1 (stereo unspecified) | 0.71% (inactive)
12 | O=C(Nc1nccs1)C1CCN(S(=O)(=O)c2ccc(Cl)c(C(F)(F)F)c2)CC1 | 639% (active)
13 | Cc1ccc(OCC(=O)NC(C)c2ccccc2)cc1C (stereo unspecified) | -6.93% (inactive)
14 | CN(NC(=O)c1ccccc1F)c1nc(C(F)(F)F)nc2ccccc12 | 658% (active)
15 | Cc1ccc(-c2nc(COC(=O)c3c(C)noc3C)cs2)cc1 | 0.699% (inactive)
16 | CCCC(=O)N(CCN1CCOCC1)c1nc2ccc(OCC)cc2s1 | 371% (active)
17 | Cc1nn(Cc2ccc(F)cc2)c(C)c1NC(=O)c1noc2c1CCc1ccccc1-2 | -2.02% (inactive)
18 | Cc1sc2nc(CSCC(=O)NC3CCCCC3)[nH]c(=O)c2c1C | 345% (active)
19 | CC(=O)c1ccc(N2CCN(C(=O)c3ccc4nc[nH]c4c3)CC2)cc1 | 10.1% (inactive)
20 | COCC(=O)Nc1cc(C(=O)OC)cc(C(=O)OC)c1 | 10% (inactive)
21 | COc1ccc(C)cc1NC(=O)C(Sc1ccccc1)c1ccccc1 (stereo unspecified) | -9.29% (inactive)
22 | Cc1c(Cl)c([N+](=O)[O-])nn1CCCC(=O)NC(C)c1ccccc1 (stereo unspecified) | 3.65% (inactive)
23 | Cc1cccc2c1N(CCOc1ccccc1)C(=O)C2=O | -12.8% (inactive)

Row | SMILES | growth rescue
24 | O=C(O)Cc1ccc(NCc2ccccc2Cl)cc1 | 67.5% (inactive)
25 | O=C(COc1cccc2c1CCNC2=O)NC1CCCCC1 | -3.62% (inactive)
26 | CC1CC2=C(CC1/C=N/NC(N)=S)C(C)(C)CCC2 (stereo unspecified) | 94.7% (inactive)
27 | Cc1ccc(CNC(=O)COC(=O)C2CCC2)cc1 | -6.16% (inactive)
28 | COc1ccc(C(=O)COC(=O)CN2C(=O)C3CC=CCC3C2=O)c(OC)c1 (stereo unspecified) | 9.86% (inactive)
29 | Cc1cccc(N(C(=O)c2ccc(CN3CCOCC3)o2)C(C(=O)NC2CCCCC2)c2ccc(F)cc2)c1 (stereo unspecified) | 647% (active)
30 | CCC(CO)Oc1cc(NCc2ccccc2)c2ncn(C3CCCC3)c2c1 (stereo unspecified) | 9.9% (inactive)
31 | CCOC(=O)CCCCCC(=O)Nc1ccc2c(c1)CC(=O)N([C@@H](C)CO)C[C@H](C)[C@@H](CN(C)Cc1ccccc1)O2 | -3.38% (inactive)
32 | Cc1cc(C)nc(N/N=C/c2ccc([N+](=O)[O-])o2)n1 | -7.8% (inactive)
33 | CC(=O)c1ccc(NC(=O)CSc2nc3ccccc3c(=O)n2CCCN2CCOCC2)cc1 | -18.7% (inactive)
34 | COC(=O)c1c(C)cc(O)c(C)c1O | 2.55% (inactive)
35 | O=C(CN1CCCCC1)N1c2ccccc2Sc2ccc(C(F)(F)F)cc21 | 1.37% (inactive)
36 | CCOC(=O)c1ccc(NC(=S)N2CCN(c3ccccn3)CC2)cc1 | 4.51% (inactive)
37 | COc1cccc(N(CC(=O)NCc2ccccc2)C(=O)CCC(=O)Nc2nccs2)c1 | -6.15% (inactive)
38 | O=C(O)CCCC(=O)Nc1ccc(Oc2cccc(C(F)(F)F)c2)nc1 | -3.63% (inactive)
39 | CS(=O)(=O)N(CC(=O)N/N=C/c1ccccn1)c1ccc(Oc2ccccc2)cc1 | 6.74% (inactive)
40 | O=C(COc1ccccc1[N+](=O)[O-])N/N=C/c1ccc[nH]1 | -23.4% (inactive)
41 | Cc1ccc2[nH]c(=O)c(CC(=O)O)c(-c3ccccc3)c2c1 | -1.66% (inactive)
42 | COc1ccccc1CSc1ncc(-c2ccc([N+](=O)[O-])cc2)[nH]1 | 1260% (active)
43 | COC(=O)CCCC1=CC2=CC(=O)C(C)(OC(=O)c3cccs3)C(=O)C2=CN1CC(C)C (stereo unspecified) | 13.6% (inactive)
44 | C=Cn1c(C(=O)O)ccc1-c1ccc(OC)cc1 | 6.91% (inactive)
45 | O=c1c2c(-c3ccccc3)ccnc2[nH]n1-c1ccccc1 | -10.9% (inactive)
46 | Cc1ccc(-c2cc(C(F)(F)F)n3ncc(C(=O)N4CCCCC4c4cccnc4)c3n2)cc1 (stereo unspecified) | -2.2% (inactive)

Row | SMILES | growth rescue
47 | CC(C)c1cc(C(=O)O)n[nH]1 | -2.94% (inactive)
48 | CCCCn1c(-c2cccc(C)c2)nc2cc3[nH]c(=O)c(C(C)C)nc3cc21 | -29.3% (inactive)
49 | O=C(NCC(=O)N(c1ccccc1)C(C(=O)NCC1CCCO1)c1ccccc1)c1cccs1 (stereo unspecified) | 679% (active)
50 | Cc1cc(C)cc(C(=O)NC(CC(N)=O)c2ccc(N3CCC(N4CCCCC4)CC3)c([N+](=O)[O-])c2)c1 (stereo unspecified) | 855% (active)
51 | O=C(NCCc1ccco1)c1ccc(OCc2cn3ccccc3n2)cc1 | -7.98% (inactive)
52 | Cc1ccc(S(=O)(=O)N(C)C)cc1NC(=O)COC(=O)C1COc2ccccc2O1 (stereo unspecified) | -1.18% (inactive)
53 | CC(C)C[C@H](NC(=O)Nc1cccc(C(F)(F)F)c1)C(=O)O | -3.86% (inactive)
54 | CCCCNC(=O)CN1C(=O)NC(Cc2ccccc2)(Cc2ccccc2)C1=O | -4.3% (inactive)
55 | Cc1onc(-c2ccccc2Cl)c1C(=O)OCc1nnc(-c2ccccc2)o1 | 0.31% (inactive)
56 | Cc1cccc(N2CCN(S(=O)(=O)c3ccc4[nH]c(=O)c(=O)[nH]c4c3)CC2C)c1 (stereo unspecified) | 2.34% (inactive)
57 | N#C/C(=C(\O)CCl)c1nnc2n1CCCCC2 | 10% (inactive)
58 | Cc1ccc(-c2cc(C(=O)N/N=C/C=C/c3ccccc3)n[nH]2)o1 | -7.96% (inactive)
59 | COc1cccc(NC(=O)c2nn(C34CC5CC(CC(C5)C3)C4)cc2[N+](=O)[O-])c1 | 384% (active)
60 | COC(=O)CCSc1nccn1Cc1ccccc1 | -6.82% (inactive)
61 | Cc1ccc(C)c(OCCC(=O)OCC(=O)c2ccc3c(c2)NC(=O)CO3)c1 | 0.132% (inactive)
62 | Cc1cccc(C)c1NC(=O)C(c1ccccc1)N1CC(=O)Nc2ccccc21 (stereo unspecified) | 8.11% (inactive)
63 | CC(C)Cc1nc(N2CCOCC2)c(C#N)c2c1CCC2 | 469% (active)
64 | CC(C)Oc1ccc(Oc2ccc(C(F)(F)F)cn2)cc1 | 21.9% (inactive)
65 | COc1ccc(Cc2nnc(SCC(=O)N(c3ccccc3)C(C)C)n(N)c2=O)cc1 | 2.77% (inactive)
66 | CNS(=O)(=O)c1ccc(NC(=O)Nc2ccc3c(c2)OCO3)cc1 | -8% (inactive)
67 | O=C(c1c(F)cccc1F)N1CCN(S(=O)(=O)c2ccc3c(c2)OCCO3)CC1 | 3.47% (inactive)
68 | O=C(CN1C(=O)/C(=C\c2ccc(C(F)(F)F)cc2)Sc2ccccc21)NCc1ccco1 | 963% (active)
69 | Cn1c(=O)c2c(ncn2CCc2ccccc2)n(C)c1=O | 43.8% (inactive)

Row | SMILES | growth rescue
70 | CN(C)C(=O)c1coc2nc3ccccc3nc12 | 924% (active)
71 | COCCn1c(C)cc(C(=O)CSc2nnc(C3CC3)n2C2CC2)c1C | 9.96% (inactive)
72 | O=C(CCNC(=O)c1ccc(Br)cc1)NCCCc1ccccc1 | 0.819% (inactive)
73 | CC1C(=O)N2CCCc3cc(S(=O)(=O)NCc4ccc(F)cc4)cc1c32 (stereo unspecified) | -4.02% (inactive)
74 | CC(C)Cc1nc(Cl)c(C#N)c2c1CCC2 | -9.85% (inactive)
75 | Cc1ccc2nc(NC(=O)CSc3nc(=O)n(CCCN(C)C)c4c3CCC4)sc2c1 | -6.26% (inactive)
76 | Cc1ccccc1OCCC(=O)Nc1c(C)n(C)n(-c2ccccc2)c1=O | -23.7% (inactive)
77 | COc1cccc(OC)c1C(=O)Nc1ccc(Cc2ccncc2)cc1 | 12.2% (inactive)
78 | CCOC(=O)C(NC(C)=O)C(=O)Nc1ccc(OC)cc1 (stereo unspecified) | 5.5% (inactive)
79 | CCc1nn(-c2cc(Oc3cccc4ccccc34)nc(-c3ccccc3)n2)c(N)c1C#N | 20.3% (inactive)
80 | O=C(O)CC(CC(=O)N1CCOCC1)c1ccccc1 (stereo unspecified) | -13.1% (inactive)
81 | CC(C)(C)c1nnc(N/N=C/c2ccc(O)cc2)n(N)c1=O | -10.1% (inactive)
82 | CC1Sc2ccc(C(=O)NCc3ccccc3Cl)cc2NC1=O (stereo unspecified) | -10.2% (inactive)
83 | Cc1nnc(NC(=O)Cn2c(=O)sc3ccccc32)s1 | 0.0426% (inactive)
84 | CCn1c(SCC(=O)Nc2ccc(S(=O)(=O)Nc3onc(C)c3C)cc2)nnc1-c1ccccc1 | 8.66% (inactive)
85 | Cc1cn(C)c(=O)n(C)c1=O | 274% (inactive)
86 | COc1ccc(OC)c(C(=O)NC(CC(N)=O)c2ccc(N3CCC(N4CCCCC4)CC3)c([N+](=O)[O-])c2)c1 (stereo unspecified) | -11.8% (inactive)
87 | COc1ccc(/C=C(\C#N)C(=O)NCCCn2ccnc2)cc1 | 429% (active)
88 | CCCCc1nc2cc(C(=O)NCCc3cnn(C)c3)ccc2o1 | 249% (inactive)
89 | CCOc1ccc(/C=N/Nc2nncc(-c3ccccc3)n2)cc1OC | 999% (active)
90 | CCOc1ccc(CCNC(=O)COC(=O)CCS(=O)(=O)c2ccc(C)cc2)cc1OCC | -6.14% (inactive)
91 | CC(NC(=O)c1ccc(Cl)cc1)C(=O)N1CCCCC1 (stereo unspecified) | 434% (active)

Source: PubChem BioAssay AID2716 (Broad Institute, 2010)
